Laboratory results: the supplement of paper PMC10127200
Where a name gives a salt, the structure may show the parent alone.

How the values were obtained:
Experiment in all cases: Euclidean distance of Cell Painting phenotypic profile (signed KS, 77 features) to DMSO centroid (dimensionless distance); 5 or 10 uM (library dependent); higher = stronger phenotypic change vs DMSO (phenoactivity)
Conditions in all cases: 48 h
[1] = system: 786-O
Summary of the method: (§1)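 Stained cells were imaged confocally at 20X with 9 fields per well, after 48 h of exposure to library compounds at 10 or 5 uM (set by library; 0.1% DMSO final). The cells were five cancer lines and a healthy fibroblast line. From the images, Harmony extracted 77 features, each expressed as a signed Kolmogorov-Smirnov statistic relative to same-plate vehicle wells. Phenoactivity is measured as Euclidean distance to the median vehicle profile, using plate-position-corrected, correlation-weighted profiles averaged across replicates at the top dose.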

[2] = system: A549
Summary of the method: as §1

[3] = system: DU145
Summary of the method: as §1

[4] = system: FB
Summary of the method: as §1

[5] = system: HEPG2
Summary of the method: as §1

[6] = system: OVCAR4
Summary of the method: as §1

Compound | Euclidean distance [1] | Euclidean distance [2] | Euclidean distance [3] | Euclidean distance [4] | Euclidean distance [5] | Euclidean distance [6]
CNC(=O)c1cc(Oc2ccc(NC(=O)Nc3ccc(Cl)c(C(F)(F)F)c3)c(F)c2)ccn1 [Regorafenib Monohydrate] | 2.14 | 2.35 | 1.71 | 1.8 | 1.82 | 1.76
CC/C(=C(\c1ccc(O)cc1)c1ccc(OCCN(C)C)cc1)c1ccccc1 [4-Hydroxytamoxifen] | 3.21 | 2.74 | 2.16 | 2.61 | 4.31 | 2.89
Cc1nc(C#Cc2ccnc(Cl)c2)c(C)n1-c1ccc(OC(F)(F)F)cc1 | 0.836 | 0.736 | 0.706 | 0.731 | 0.904 | 1.2
O=C1CN(/N=C/c2ccc(-c3ccc([N+](=O)[O-])cc3)o2)C(=O)N1 [Dantrolene sodium hemiheptahydrate] | 0.731 | 0.894 | 1.67 | 1.21 | 0.638 | 1.31
O=C(O)CCCc1ccccc1 [Sodium Phenylbutyrate] | 0.697 | 0.666 | 1.02 | 0.829 | 0.249 | 1.01
CC(=O)N1CCN(CCOc2ccc(C3CCN(C4=Nn5c(nnc5C(F)(F)F)CC4)CC3)cc2)CC1 | 1.54 | 0.992 | 1.22 | 1.76 | 2.06 | 2.66
CO/N=C(\C(=O)N[C@@H]1C(=O)N2C(C(=O)O)=CCS[C@H]12)c1csc(N)n1 [Ceftizoxime] | 1.04 | 1.74 | 0.987 | 1.24 | 0.67 | 1.56
CC(=O)CCCCn1c(=O)c2c(ncn2C)n(C)c1=O [Pentoxifylline] | 1.07 | 0.613 | 1.06 | 1.39 | 0.754 | 1.67
Clc1ccc2c(N3CCN(CCCN4CCN(c5ccnc6cc(Cl)ccc56)CC4)CC3)ccnc2c1 [Piperaquine phosphate] | 1.59 | 1.33 | 1.11 | 1.45 | 0.952 | 1.25
NCCc1c[nH]cn1 [Histamine 2HCl] | 1.32 | 0.957 | 0.954 | 1.22 | 0.814 | 0.832
CC1(C)S[C@@H]2[C@H](NC(=O)[C@H](N)c3ccccc3)C(=O)N2[C@H]1C(=O)O [Ampicillin sodium] | 1.18 | 0.444 | 1.06 | 0.59 | 0.55 | 1.15
Cc1ccc(C(=O)c2cc(O)c(O)c([N+](=O)[O-])c2)cc1 [Tolcapone] | 0.991 | 1.18 | 1.08 | 0.848 | 0.591 | 1.5
C/C(=C\c1ccc(C(=O)O)cc1)c1ccc2c(c1)C(C)(C)CCC2(C)C [TTNPB (Arotinoid Acid)] | 0.687 | 1.39 | 1.07 | 2.49 | 1.61 | 1.35
CC12CCC(CC1=O)C2(C)C (centres undefined) [Camphor] | 0.669 | 0.742 | 0.875 | 0.818 | 0.352 | 1.67
CCCCc1nc(Cl)c(CO)n1Cc1ccc(-c2ccccc2-c2nnn[nH]2)cc1 [Losartan Potassium (DuP 753)] | 0.807 | 0.621 | 0.847 | 0.722 | 0.759 | 0.893
CC[C@H](CO)Nc1nc(NCc2ccccc2)c2ncn(C(C)C)c2n1 [Roscovitine (Seliciclib.CYC202)] | 2.13 | 2.16 | 1.28 | 1.32 | 1.82 | 1.84
CC(C)[C@H](N)C(=O)OCCOCn1cnc2c(=O)nc(N)[nH]c21 [Valaciclovir HCl] | 1.18 | 1.31 | 2.3 | 0.774 | 1.28 | 1.37
CN(C)C(=O)COC(=O)Cc1ccc(OC(=O)c2ccc(NC(=N)N)cc2)cc1 [Camostat Mesilate] | 1.16 | 0.62 | 1.08 | 0.645 | 0.823 | 1.71
CO/N=C(\C(=O)N[C@@H]1C(=O)N2C(C(=O)O)=C(COC(C)=O)CS[C@H]12)c1csc(N)n1 [Cefotaxime] | 1.26 | 0.798 | 0.573 | 0.69 | 0.777 | 0.905
Cc1cc(C)c(CNC(=O)c2cc(-c3ccc(CN4CCOCC4)cc3)cc3c2cnn3C2CCCC2)c(=O)[nH]1 | 1.48 | 1.7 | 0.808 | 1.97 | 1.44 | 0.692
C[C@H]1COC2(CCN(c3nc(=O)c4cc(C(F)(F)F)cc([N+](=O)[O-])c4s3)CC2)O1 (racemic) [BTZ043 Racemate] | 1.5 | 0.656 | 1.01 | 1.47 | 0.565 | 0.748
CCOC(CN1CCN(CC(C)C(=O)c2ccccc2)CC1)c1ccccc1 (centres undefined) [Eprazinone 2HCl] | 1.87 | 1.02 | 1.2 | 1.38 | 1.56 | 1.28
CCc1ccc(CCOc2ccc(CC3SC(=O)NC3=O)cc2)nc1 (centres undefined) [Pioglitazone] | 0.465 | 0.586 | 0.944 | 0.666 | 0.336 | 0.891
c1ccc(-c2nn3c(c2-c2ccnc4cc(OCCN5CCOCC5)ccc24)CCC3)nc1 | 1.44 | 0.959 | 1.42 | 1.75 | 1.45 | 0.876
C[C@@H](O)[C@H]1C(=O)N2C(C(=O)O)=C(SCCNC=N)C[C@H]12 [Imipenem] | 0.957 | 1.45 | 0.986 | 0.737 | 0.883 | 0.789

Compound | Euclidean distance [1] | Euclidean distance [2] | Euclidean distance [3] | Euclidean distance [4] | Euclidean distance [5] | Euclidean distance [6]
O=c1ccc2ccccc2o1 [Coumarin] | 1.02 | 0.975 | 1.08 | 1.25 | 0.824 | 1.2
CN1CCN(C2CCN(C(=O)Nc3cc(Oc4ccc(NC(=O)C5(C(=O)Nc6ccc(F)cc6)CC5)c(F)c4)ccn3)CC2)CC1 [Golvatinib (E7050)] | 1.08 | 1.47 | 1.32 | 3.36 | 3.28 | 1.45
O=C(Nc1cc(C(F)(F)F)ccc1N1CCCCC1)c1ccncc1 | 0.961 | 1.47 | 0.983 | 0.794 | 0.96 | 1.67
O=S(=O)(c1cccc2cnccc12)N1CCCNCC1 [Fasudil (HA-1077) HCl] | 1.52 | 0.649 | 1.94 | 0.846 | 1.28 | 0.851
CCCN[C@H]1CCc2nc(N)sc2C1 [Pramipexole] | 1.54 | 0.915 | 1.04 | 0.837 | 0.869 | 1.19
O=C1C(=O)N(Cc2ccc(Cl)c(Cl)c2)c2ccccc21 [Apoptosis Activator 2] | 1.05 | 1.36 | 1.29 | 1.07 | 0.54 | 1.11
COc1cc2nc(N3CCN(C(=O)C4CCCO4)CC3)nc(N)c2cc1OC (centres undefined) [Terazosin HCl Dihydrate] | 1.02 | 0.591 | 1.34 | 1.07 | 1.69 | 1.43
O=C(Nc1ccccc1-c1cn2c(CN3CCNCC3)csc2n1)c1cnc2ccccc2n1 | 6.03 | 5.64 | 5.63 | 5.74 | 5.23 | 5.14
O=C(Nc1ncc([N+](=O)[O-])s1)c1ccccc1O [Tizoxanide] | 2.03 | 1.85 | 2.61 | 2.81 | 2.81 | 1.81
OC[C@H]1O[C@@H](c2ccc(Cl)c(Cc3ccc(O[C@H]4CCOC4)cc3)c2)[C@H](O)[C@@H](O)[C@@H]1O | 0.965 | 0.753 | 1.39 | 0.912 | 0.52 | 0.801
Nc1ncnc2c1ncn2C1OC(COP(=O)(O)O)C(O)C1O (centres undefined) [Adenosine 5'-monophosphate monohydrate] | 0.685 | 0.894 | 0.9 | 0.831 | 0.601 | 1.27
O=C(O)CC[C@H]1CC[C@@](c2cc(F)ccc2F)(S(=O)(=O)c2ccc(Cl)cc2)CC1 | 1.76 | 1.71 | 0.876 | 1.8 | 1.76 | 1.58
CCN1CCN(Cc2ccc(Nc3ncc(F)c(-c4cc(F)c5nc(C)n(C(C)C)c5c4)n3)nc2)CC1 | 5.75 | 5.05 | 5.66 | 4.66 | 3.78 | 5.2
C=CC(=O)Nc1ccc2ncnc(Nc3ccc(OCc4cccc(F)c4)c(Cl)c3)c2c1 | 2.14 | 1.92 | 1.99 | 2.48 | 1.03 | 3.41
Cc1ncc(CO)c(CO)c1O [Pyridoxine HCl] | 0.686 | 0.861 | 0.642 | 0.7 | 0.426 | 1.11
O=C(O)c1cn(-c2ccc(F)cc2)c2cc(N3CCNCC3)c(F)cc2c1=O [Sarafloxacin HCl] | 1.11 | 0.812 | 1.78 | 0.799 | 0.601 | 0.719
CO[C@H]1/C=C\C=C(/C)C(=O)NC2=CC(=O)C(NCCN(C)C)=C(C[C@@H](C)C[C@H](OC)[C@H](O)[C@@H](C)/C=C(\C)[C@@H]1OC(N)=O)C2=O | 2.76 | 2.89 | 4.03 | 3.32 | 3.56 | 2.71
NC(=O)Nc1sc(-c2ccc(F)cc2)cc1C(N)=O | 1.85 | 1.8 | 2.12 | 3.25 | 0.991 | 1
COC(=O)N[C@H](C(=O)N1CCC[C@H]1c1ncc(-c2ccc(-c3ccc(-c4cnc([C@@H]5CCCN5C(=O)[C@@H](NC(=O)OC)C(C)C)[nH]4)cc3)cc2)[nH]1)C(C)C | 1.52 | 1.63 | 1.12 | 1 | 0.904 | 1.5
CCCCN1CCCC[C@H]1C(=O)Nc1c(C)cccc1C [Levobupivacaine HCl] | 1.01 | 1.33 | 0.6 | 0.871 | 0.852 | 1.49
CC(C)(Oc1ccc(C2CC2(Cl)Cl)cc1)C(=O)O (centres undefined) [Ciprofibrate] | 1.02 | 0.831 | 0.853 | 0.589 | 0.698 | 1.05
COc1ccc(C[C@H](NC(=O)[C@H](C)NC(=O)CN2CCOCC2)C(=O)N[C@@H](Cc2ccccc2)C(=O)[C@@]2(C)CO2)cc1 | 5.28 | 4.5 | 5.11 | 5.13 | 5.18 | 6.2
CC(=O)N(O)CCCCCNC(=O)CCC(=O)N(O)CCCCCNC(=O)CCC(=O)N(O)CCCCCN [Deferoxamine mesylate] | 2.45 | 2.58 | 6.88 | 2.61 | 2.02 | 2.86
COc1ccc(C2CNC(=O)C2)cc1OC1CCCC1 (centres undefined) [Rolipram] | 1.65 | 1.51 | 0.853 | 0.861 | 1.13 | 1.44
